IL1B secr inh – qHTS for Inhibitors of Inflammasome Signaling: IL-1-beta AlphaLISA Primary Screen; AID 743279, 2014; THP-1 LPS/ATP IL-1B secretion, AlphaLISA, 16 h; stronger effect = lower value; activity change, % at 57.5 µM; hit rate 4.7% among 360,000; in the data active means activity change below about -50%; inconclusive means mostly about -30% to -49%; further: on the % scale 0 is the no-effect control and ±100 the full control effect
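THP-1 cells pretreated 1 hr with compounds (up to 57.5 uM final), then stimulated with LPS (250 ng/mL final) plus ATP (1.25 mM final); secreted IL-1B measured by AlphaLISA after 16 hr, decreased signal indicating inhibition.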
DRD3 antagonist – qHTS of D3 Dopamine Receptor Antagonist: qHTS; D3R cells, DiscoveRx beta-arrestin luminescence, antagonist mode; stronger effect = lower value; max response, negative = inhibition, %; hit rate 2.5% among 360,000; in the data active means max response below about -50%; inconclusive means no clear call, values can overlap the other calls; further: on the % scale 0 is the no-effect control and ±100 the full control effect
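Cells plated overnight at 1500 cells/well, then exposed to library compounds with dopamine controls for 90 minutes at 37 degrees C. DiscoveRx reagent added for 30–60 minutes at room temperature; luminescence read, quantitative HTS format.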
DRD3 agonist – qHTS of D3 Dopamine Receptor Agonist: qHTS; D3R DiscoveRx beta-arrestin cells, luminescence, 90 min; max activation, %; hit rate 0.58% among 410,000; AID 652048, 2013; in the data active means max activation above about 30%; further: 0% is about no effect
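Agonist-mode cell screen: cells plated at 1500/well and incubated overnight at 37 °C, then exposed to library compounds for 90 min at 37 °C. Detection reagent was added for 30–60 min at room temperature, and luminescence was read.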
ClpP mod – qHTS Assay for Activators of ClpP | AID 651965, 2013 | Potency, µM (doses to about 57.5 µM), without a hit: at the highest dose activity change, negative = active | hit rate 1.9% among 340,000 | purified B. subtilis ClpP, FRET peptide cleavage, 20 min | ATP-dependent Clp protease proteolytic subunit (Bacillus subtilis (strain 168)), P80244; active means well fitted falling curve with a large enough effect; inconclusive means small, poorly fitted or top-dose-only effect; inactive means no such curve, though single readings can be large or run the other way; further: potency means the concentration at half of the fitted maximal effect; the source files actives as falling curves though it sought activators and does not explain the sign; nearly all actives have a fitted effect of over 65% in size
Target sequence (P80244 whole entry, looked up): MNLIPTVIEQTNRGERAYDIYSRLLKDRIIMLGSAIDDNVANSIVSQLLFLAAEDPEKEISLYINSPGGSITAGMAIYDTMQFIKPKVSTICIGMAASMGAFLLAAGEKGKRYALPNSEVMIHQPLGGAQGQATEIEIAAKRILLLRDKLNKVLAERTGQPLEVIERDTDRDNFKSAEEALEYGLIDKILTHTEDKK
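Buffer: 100 mM Tris/HCl pH8, 100 mM KCl, 0.05% low protease BSA, 2.5% glycerol, 0.01% Tween-20. ClpP 10 microg/mL final; 20 min RT; delta FRET normalized to ADEP and DMSO controls.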
DT40 TDP1 no CPT – qHTS for Inhibitors of human tyrosyl-DNA phosphodiesterase 1 (TDP1): qHTS in cells in absence of CPT; DT40 Tdp1-/- hTDP1 cells, no CPT, ATP luminescence, 48 h; Potency, µM (highest dose often 46.2 µM), for the others: at the highest dose activity change, negative = growth inhibition, usual class: inhibitors; hit rate 15% among 420,000; AID 686978, 2013; further: potency means the concentration at half of the fitted maximal effect; on the % scale 0 is the no-effect control and ±100 the full control effect; nearly all actives have a fitted effect of over 55% in size
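Seeded 400 DT40-hTDP1 cells/well (vehicle DMSO, no 20 nM CPT); pinned compounds; ≥48 hr at 37 °C; CellTiter-Glo luminescence as viability measure.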
TDP1 cell CPT – qHTS for Inhibitors of human tyrosyl-DNA phosphodiesterase 1 (TDP1): qHTS in cells in presence of CPT | hit rate 12% among 420,000 | Potency, µM (titrated, usually from 46.2 µM), without a hit: at the top dose activity change, negative = growth inhibition, most hits filed as inhibitors | chicken DT40 Tdp1-/-;hTDP1 cells + 20 nM CPT, ATP luminescence, 48 h; further: potency means the concentration at half of the fitted maximal effect; on the % scale 0 is the no-effect control and ±100 the full control effect; nearly all actives have a fitted effect of over 55% in size
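Cell growth measured by CellTiter-Glo luminescence after a minimum 48 h, 37 C compound exposure with 20 nM CPT in Tdp1-knockout DT40 cells stably expressing hTDP1, seeded 400/well; qHTS titration format.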
* marks the source's active call; other numbers are inactive results; ? = inconclusive; nt = no result shown. The list is not random: actives were taken first. Their share in the collection is about 21%. Unless noted, the call rests on the fitted dose curve; in most records, active means well fitted inhibition curve with a large enough effect; inconclusive means small, poorly fitted or top-dose-only effect; inactive means flat fitted curve, though single readings scatter.

SMILES	IL1B secr inh	DRD3 antagonist	DRD3 agonist	ClpP mod	DT40 TDP1 no CPT	TDP1 cell CPT
CCN(Cc1nc2ccccc2c(=O)[nH]1)Cc1nc2cc(OC)c(OC)cc2c(=O)[nH]1	-21	60	5	-6%	?	-7%
CC1C(=O)N(Cc2cn(Cc3ccco3)nn2)CCS(=O)(=O)N1Cc1ccc(-c2ccccc2C(F)(F)F)cc1 (configuration not stated)	-60*	14	7	-2%	?	?
c1ccc(Cn2ccc(-c3cnc(-c4ccccc4)s3)n2)cc1	-7	-16	1	30%	18µM*	?
COCCn1c(=O)c(-c2ccc(Cl)cc2)nc2cnc(N3CCNCC3)nc21	nt	nt	nt	nt	12µM*	6.5µM*
CCN1C(=O)C2(C(C#N)=C(N)Oc3n[nH]c(C(C)C)c32)c2ccccc21 (configuration not stated)	-13	18	-6	0%	-27%	-24%
Cc1ccc(NC(=O)CN(C)C(=O)CSc2nc(C)cc(C)n2)cc1	-16	0	2	1%	?	-22%
C=CCNC(=O)/C(C#N)=C/c1ccccc1[N+](=O)[O-]	-62*	3	-10	nt	?	-19%
C=CCC[C@H](Cc1ccc(F)cc1)C(=O)OC[C@@H](C)NC(=O)[C@@H](CC=C)CC(=O)N[C@@H](CO)Cc1ccccc1	-11	4	6	0%	15µM*	?
COC(=O)c1c(C(=O)OC)c2ccccn2c1C(=O)c1ccc([N+](=O)[O-])cc1	3	17	-9	0%	-23%	0%
CC(C)C[C@H]1COc2cccc(N3CCN(Cc4ccccc4F)CC3)c2S(=O)(=O)N1	-11	?	-12	-4%	18µM*	?
CCOC(=O)CNC(=O)COc1coc(CN2CCN(c3ccc(F)cc3)CC2)cc1=O	0	12	0	0%	-1%	3%
CCCC1=C(C(=O)OCC)C(c2ccc(OC)c(CSc3ccccn3)c2)C(C#N)=C(N)O1 (configuration not stated)	2	-12	0	-5%	?	?
CCOC(=O)C1CCCN(C(=O)c2ccc(C(F)(F)F)nc2C)CC1 (configuration not stated)	17	0	7	-2%	-2%	11%
CN(c1ncnc2c1c(-c1ccccc1)cn2-c1ccc(F)cc1)C1CCCCC1	nt	nt	-8	28µM*	23µM*	?
CCCc1c(C(=O)N/N=C/c2ccc(OCc3ccc(F)cc3)cc2)nnn1-c1nonc1N	-4	72	1	?	-2%	-5%
CCOC(=O)C1(C)CCCCN1C(=O)c1ccoc1 (configuration not stated)	29	0	-7	2%	-3%	-12%
COc1ccc(-c2csc(NC(C)c3nc4cc(Cl)c(Cl)cc4n3CCOCCO)n2)cc1 (configuration not stated)	?	-10	-20	1%	18µM*	?
COc1ccc(CCNC(=O)CCCn2c(=O)c3ccccc3n(CC(=O)Nc3cccc(C)c3)c2=O)cc1OC	nt	nt	0	1%	18µM*	?
Cc1ccc(-n2nc(C)c(C3(O)C(=O)N(C(C)C)c4ccccc43)c2N)cc1 (configuration not stated)	8	18	0	4%	12µM*	10µM*
Cc1ccc(-c2nnc(N3CCC(C)CC3)c3ccccc23)cc1C	-95*	?	-10	nt	9.2µM*	6.5µM*
O=C1CCN(C(=O)CSc2ccc(Cl)cc2)N1	0	4	-8	nt	-1%	13%
Cc1ccccc1OCCN1CCC(Cc2ccccc2)CC1	-10	-91*	-13	-2%	21µM*	?
CC1CCC(CN2C(Nc3ccccc3)=NC[C@@H]2C)CC1 (some centres not stated)	0	-7	-16	1%	?	18µM*
COCCN(C(=O)CNC(=O)c1ccco1)C(C(=O)NC1CCCC1)c1ccc(F)cc1 (configuration not stated)	23	3	6	nt	-8%	-6%
Cc1ccccc1NC(=O)CN1C(=O)COc2ccc(S(=O)(=O)N3CCCC3)cc21	6	-3	0	0%	-1%	-1%

Bioassay records from PubChem BioAssay.
